Source: PubChem BioAssay (NCATS)
Records with an inconclusive call do not appear. A number with no mark means an inactive call. The source made the active and inactive calls. Calls follow the shape of the dose curve; as a rule, active = well fitted inhibition curve with a large enough effect; inconclusive = small, poorly fitted or top-dose-only effect; inactive = flat fitted curve, though single readings scatter.
% is scaled to controls: 0 for no effect and ±100 for the full control effect.
Also: nearly all actives have a fitted effect of over 65% in size.

These compounds were tested against Glutathione peroxidase 1 (Homo sapiens) (UniProt P07203) (assay: Primary qHTS Assay for Inhibitors of Recombinant Selenoprotein Glutathione Peroxidase 1 (GPX1) (AID 1845191; also: potency is read from the fitted curve at half-maximal effect)). Details: recombinant GPX1, GR-coupled NADPH fluorescence, 15 min; series mostly up to 48.8 µM; activity, negative = inhibition: at the top concentration.
Chain of Glutathione peroxidase 1 (Homo sapiens) (P07203 whole entry, looked up): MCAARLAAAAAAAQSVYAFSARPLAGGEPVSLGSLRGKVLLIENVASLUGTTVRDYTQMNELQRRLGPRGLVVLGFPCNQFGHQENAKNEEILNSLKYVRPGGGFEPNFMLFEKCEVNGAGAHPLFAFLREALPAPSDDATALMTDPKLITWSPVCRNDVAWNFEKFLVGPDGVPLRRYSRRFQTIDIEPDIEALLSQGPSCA
Procedure, shortened: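 GR-coupled readout: NADPH consumption tracked by fluorescence, ex 340/em 450 nm, at t=0 and after 15 min at RT. Final mix 10 nM GPX1, 1 mM GSH, 0.5 mM CHP, 0.5 mM NADPH, 100 nM GR, 0.01% BSA, following 30 min enzyme–compound preincubation.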
With `O=C(COCCOCCOCC(=O)Nc1c(I)cc(I)c(C(=O)O)c1I)Nc1c(I)cc(I)c(C(=O)O)c1I` the “activity, negative = inhibition” value was -0.689%.
With `CCO[C@H](Cc1ccc(OCCc2ccc(OS(C)(=O)=O)cc2)cc1)C(=O)O` the “outcome” value was “inactive”.
`Oc1ccccc1` was tested, and the “activity, negative = inhibition” value was -13.6%.
For `CN1CCCN=C1/C=C/c1cccs1`, the Potency was “inactive”.
`CCCCCN(CCCOC)C(=O)C(CCC(=O)O)NC(=O)c1ccc(Cl)c(Cl)c1` (centres undefined) was tested, and the “outcome” value was “inactive”.
In the case of `Nc1c2ccccc2nc2ccccc12`, the Potency is reported as 22.7 µM (active).
In the case of `C[C@H]1C[C@H]2[C@@H]3CCC4=CC(=O)C=C[C@]4(C)[C@H]3C(=O)C[C@]2(C)[C@@]1(O)C(=O)CO`, the Potency is reported as “inactive”.
In the case of `Cc1ncc(CO)c(CO)c1O`, the “activity, negative = inhibition” value is reported as 0.627%.
In the case of `Cc1cc(O)c2c(O)c3c(O)cccc3cc2c1`, the “activity, negative = inhibition” value is reported as -18.9%.
For `Cc1cc2nc3ccc(=[N+](C)C)cc-3sc2cc1N`, the Potency was 28.6 µM (active).
With `C[C@@H](C1=C(CCN(C)C)Cc2ccccc21)c1ccccn1` the “activity, negative = inhibition” value was -5.3%.
`CCCCCC(=O)O[C@]1(C(C)=O)CC[C@H]2[C@@H]3CCC4=CC(=O)CC[C@]4(C)[C@H]3CC[C@@]21C` was tested, and the “activity, negative = inhibition” value was -9.86%.
For `CCOC(=O)Oc1ccc(CCNC(=O)[C@H](CCSC)NC(C)=O)cc1OC(=O)OCC`, the “outcome” value was “inactive”.
With `CC(=O)Nc1ccc(S(=O)(=O)Nc2cc(C)on2)cc1` the “activity, negative = inhibition” value was -14.1%.
In the case of `Cc1ccc(/C=N/n2c(-c3ccccc3)csc2=S)cc1`, the “outcome” value is reported as “inactive”.
`Cc1ccc(C(=O)Oc2ccc(C(O)CNC(C)(C)C)cc2OC(=O)c2ccc(C)cc2)cc1` (centres undefined) was tested, and the “outcome” value was “inactive”.
`CC(=O)N(CC(=O)N(C)C)c1ccccc1` was tested, and the “activity, negative = inhibition” value was 2.13%.
For `Fc1ccc(C(c2ccc(F)cc2)N2CCNCC2)cc1`, the “outcome” value was “inactive”.
For `CC(C)=CCNc1ncnc2c1ncn2[C@@H]1O[C@H](CO)[C@@H](O)[C@H]1O`, the “outcome” value was “inactive”.
`CC(=O)OCC[N+](C)(C)C` was tested, and the “activity, negative = inhibition” value was -3.26%.
For `CC(C)=CCC/C(C)=C/CC/C(C)=C/CCC(=O)OC/C=C(\C)CCC=C(C)C`, the “activity, negative = inhibition” value was -15.7%.
`COc1ccc2c(c1)c(CC(=O)OC/C=C(\C)CC/C=C(\C)CCC=C(C)C)c(C)n2C(=O)c1ccc(Cl)cc1` was tested, and the “activity, negative = inhibition” value was -25.1%.
`COC(=O)C1=C(C)NC(C)=C(C(=O)OCCc2ccc(N3CCN(C(c4ccccc4)c4ccccc4)CC3)cc2)C1c1cccc([N+](=O)[O-])c1` (centres undefined) was tested, and the “activity, negative = inhibition” value was -11.3%.
In the case of `CC(=O)N[C@@H](CCC(N)=O)C(=O)O`, the “activity, negative = inhibition” value is reported as -8.38%.
In the case of `CC(C)C(=O)OCc1cccc(OC(=O)[C@@H]2N3C(=O)[C@@H](NC(=O)Cc4ccccc4)[C@H]3SC2(C)C)c1`, the “activity, negative = inhibition” value is reported as -36.3%.
With `COC(=O)/C=C\C(=O)OC` the “activity, negative = inhibition” value was -15.6%.
With `CN(C)CCN(Cc1ccsc1)c1ccccn1` the “outcome” value was “inactive”.
In the case of `CC(=O)N(CC(O)CO)c1c(I)c(C(=O)NCCO)c(I)c(C(=O)NCC(O)CO)c1I` (centres undefined), the “outcome” value is reported as “inactive”.
`NC(=O)NC1N=C([O][Al])NC1=O` (centres undefined) was tested, and the “activity, negative = inhibition” value was -4.68%.
For `CCOC(=O)O[C@]1(C(=O)OCCl)CC[C@H]2[C@@H]3CCC4=CC(=O)C=C[C@]4(C)[C@H]3[C@@H](O)C[C@@]21C`, the Potency was “inactive”.
In the case of `O=C(OCC1(COC(=O)c2cccnc2)CCCC(COC(=O)c2cccnc2)(COC(=O)c2cccnc2)C1O)c1cccnc1`, the “activity, negative = inhibition” value is reported as -20.4%.
In the case of `CO[C@@]1(NC(=O)CSC[C@@H](N)C(=O)O)C(=O)N2C(C(=O)O)=C(CSc3nnnn3C)CS[C@@H]21`, the Potency is reported as 22.7 µM (active).
`COC(=O)CCCCC(CCSS/C(CCO)=C(\C)N(C=O)Cc1cnc(C)nc1N)SC(C)=O` (centres undefined) was tested, and the “activity, negative = inhibition” value was -5.62%.
For `Cc1ccc(Cl)c(OCC(O)CNC(C)(C)C)c1` (centres undefined), the “activity, negative = inhibition” value was -15%.
For `CCCc1ccc(OCC(=O)N2CCN(C(=O)COc3ccc(CCC)cc3OC)CC2)c(OC)c1`, the “outcome” value was “inactive”.
For `C/C(=N/NC(=O)c1ccncc1)C(=O)O`, the “activity, negative = inhibition” value was -0.438%.
`COC(=O)[C@H]1[C@H]2C[C@@H]3c4[nH]c5cc(OC)ccc5c4CCN3C[C@H]2C[C@@H](OC(=O)/C=C/c2ccc(O)c(OC)c2)[C@@H]1OC` was tested, and the “activity, negative = inhibition” value was 1.11%.

The compounds below were run against Phospholipid hydroperoxide glutathione peroxidase GPX4 (Homo sapiens) (UniProt P36969) (assay: Primary qHTS Assay for Inhibitors of Recombinant Selenoprotein Glutathione Peroxidase 4 (GPX4) (AID 1845192)). Details: recombinant GPX4, GR-coupled NADPH fluorescence, 15 min; series mostly up to 50 µM; activity change, negative = inhibition: at the top concentration.
Chain of Phospholipid hydroperoxide glutathione peroxidase GPX4 (Homo sapiens) (P36969 whole entry, looked up): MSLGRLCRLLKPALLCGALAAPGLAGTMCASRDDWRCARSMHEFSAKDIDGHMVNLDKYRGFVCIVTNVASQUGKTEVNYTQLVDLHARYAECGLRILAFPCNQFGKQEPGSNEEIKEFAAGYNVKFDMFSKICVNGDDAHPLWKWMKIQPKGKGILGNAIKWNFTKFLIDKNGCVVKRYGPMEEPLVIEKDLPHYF
Procedure, shortened: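 Steps: GPX4 plus compound, 30 min RT; add GR/GSH/NADPH master mix; start with cumene hydroperoxide; read 340/450 nm fluorescence at 0 and 15 min. Finals were 200 nM GPX4, 1 mM GSH, 0.5 mM CHP, 0.5 mM NADPH, 100 nM GR.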
For `O=C(COCCOCCOCC(=O)Nc1c(I)cc(I)c(C(=O)O)c1I)Nc1c(I)cc(I)c(C(=O)O)c1I`, the “activity change, negative = inhibition” value was 3.62%.
In the case of `CCCCCN(CCCOC)C(=O)C(CCC(=O)O)NC(=O)c1ccc(Cl)c(Cl)c1` (centres undefined), the “activity change, negative = inhibition” value is reported as 0.916%.
For `Cc1ncc(CO)c(CO)c1O`, the “activity change, negative = inhibition” value was 1.05%.
For `CC(=O)N(CC(=O)N(C)C)c1ccccc1`, the “activity change, negative = inhibition” value was -8.57%.
For `COC(=O)/C=C\C(=O)OC`, the “activity change, negative = inhibition” value was -14.9%.
For `CN(C)CCN(Cc1ccsc1)c1ccccn1`, the “outcome” value was “inactive”.
For `CCOC(=O)O[C@]1(C(=O)OCCl)CC[C@H]2[C@@H]3CCC4=CC(=O)C=C[C@]4(C)[C@H]3[C@@H](O)C[C@@]21C`, the Potency was “inactive”.
